Screen size: about 6,200 compounds; about 2,900 (47%) were called active. Cut-off read from the data, not from the text of the source: active = inhibition above about 50%; inactive = the rest. So high a share suggests a set chosen from earlier hits. This is one part of the list.

The nature of this assay: Mycobacterium tuberculosis growth inhibition, primary screen (AID 1259343). As to conditions: inhibition: at 10 µM, active compounds read high; outcome: 10 uM.
For the compound `c1ccc(CCc2cn(CC3COc4ccccc4O3)nn2)cc1` (stereo not drawn), the inhibition is 55.8% (active).

On to `N#CC(=Cc1ccsc1)c1nc2ccccc2s1`, for which the inhibition is 11.6% (inactive).

With `CCc1sc(-c2nnc(-c3cccc(OC)c3)o2)cc1C`, the inhibition was 52.4% (active).

Take `CC(C)=CCc1c(O)cc2occ(-c3ccc4c(c3)OCO4)c(=O)c2c1O`: the inhibition was 68.8% (active).

As to `O=[N+]([O-])c1cc(NS(=O)(=O)c2cc(Cl)cc(Cl)c2)ccc1Cl`, the inhibition is 21.6% (inactive).

For `C=CCN(C)C(=O)c1coc(COc2ccc3ccc(OC)cc3c2)n1`, the inhibition is 65.1% (active).

As to `O=C(OC1CCc2[nH]c3ncccc3c2C1)c1ccccc1` (stereo not drawn), the inhibition was -5.27% (inactive).

For `O=C(O)c1cc(-c2ccc(F)cc2)nc2cc(-c3ccccc3)nn12`, the inhibition is 67.1% (active).

With `CCOC(=O)CN1C(=O)CSC1=CC#N`, the inhibition is 26.1% (inactive).

Take `COCCCNc1ncnc2c1c(-c1ccccc1)cn2-c1ccc(F)cc1`: the inhibition is 98.3% (active).

In the case of `Cc1cc(Br)ccc1NCC(=O)N1CCCCC1`, the inhibition is 95.6% (active).

With `O=C(CN1CCCC1=O)Nc1ccc(C23CC4CC(CC(C4)C2)C3)cc1`, the inhibition was 81.6% (active).

Consider `Cc1nn(-c2ccccc2)c(Cl)c1C(=O)Nc1cccc(C(F)(F)F)c1`, for which the inhibition is 38.3% (inactive).

Consider `CCOC(=O)CSc1nnc(CNc2ccc(C)c(Cl)c2)n1C`, for which the inhibition was 94.2% (active).

In the case of `CC(NC(=O)COc1ccccc1F)C1CC2CCC1C2` (stereo not drawn), the inhibition was 95.6% (active).

For the compound `CC(C)c1nc(CNC(=O)c2cc(COc3c(F)cccc3F)on2)cs1`, the inhibition is 23.3% (inactive).

`O=C(Cc1ccccc1)N1CCC(Cc2ccc(-c3ccccc3)cc2)CC1`: the inhibition is 72.6% (active).

Consider `O=C(CCS(=O)(=O)c1ccc(Cl)cc1)NCCC1=CCCCC1`, for which the inhibition is 79% (active).

Consider `CN(Cc1ccc(C(N)=O)cc1)Cc1ccccc1Br`, for which the inhibition is 17.4% (inactive).

For `Cc1ccccc1N=C1NC(=O)C(Cc2ccccc2[N+](=O)[O-])S1` (stereo not drawn), the inhibition was 56.7% (active).

Take `COc1cc(S(=O)(=O)N2CCN(c3ccccc3C)CC2)ccc1Cl`: the inhibition is 12.3% (inactive).

As to `C=C(C)CSc1n[nH]c(=S)s1`, the inhibition is 58.8% (active).

In the case of `CC(=O)Nc1ccc(-c2csc(NC(=O)C3Cc4ccccc4O3)n2)c(F)c1` (stereo not drawn), the inhibition is 16.7% (inactive).

Turning to `COc1ccc(-c2nn(-c3ccccc3)cc2CN2CCN(c3cnccn3)CC2)c(F)c1`, the inhibition was 62.9% (active).

Consider `NC(COCc1ccccc1)c1csc(Nc2ccc(C(F)(F)F)cn2)n1` (stereo not drawn), for which the inhibition was 66.5% (active).

For `O=C(NCC1CCCCO1)c1cc(COc2c(F)cccc2F)on1` (stereo not drawn), the inhibition is 65.1% (active).

Take `O=[N+]([O-])c1ccccc1NCCNc1cccc2ccccc12`: the inhibition was 26% (inactive).

As to `CN(C)[C@@H]1C(=O)C(C(N)=O)=C(O)[C@@]2(O)C(=O)C3=C(O)c4c(O)cccc4[C@@](C)(O)[C@H]3C[C@@H]12`, the inhibition was 60.8% (active).

Take `Clc1ccc(-n2ncc3c2CCN(Cc2cc4c(cc2Cl)OCO4)C3)cc1`: the inhibition was 23.9% (inactive).

For the compound `COc1ccc(OCCOc2ccc(Cl)c(C)c2)cc1`, the inhibition was 80.7% (active).

On to `CCCCCC12CCC(CC(=O)O)(CC1)CC2`, for which the inhibition is 70.4% (active).

`O=C(Nc1cc(C(F)(F)F)no1)c1ccc(Cl)cc1F`: the inhibition was 97.8% (active).

On to `CC(c1nnc(-c2ccccc2)o1)N(C)CC12CC3CC(CC(C3)C1)C2` (stereo not drawn), for which the inhibition was -23% (inactive).

Consider `COc1ccc(S(=O)(=O)NCCC(C)C)cc1`, for which the inhibition was 3.91% (inactive).

As to `Cc1nn2c(NCCN3CCOCC3)cc(-c3ccccc3)nc2c1-c1ccccc1`, the inhibition is 48.5% (inactive).

In the case of `c1coc(-c2cc(CSc3nnc(Cc4cccs4)n3C3CC3)no2)c1`, the inhibition was -54.4% (inactive).

`Cn1c(Sc2ncc(-c3ccc(F)cc3)[nH]2)c(C#N)c(=O)n(C)c1=O`: the inhibition is -14.4% (inactive).

As for `c1ccc2c(c1)CCC(=NNc1nc3ccccc3s1)C2`, the inhibition is 48.5% (inactive).

`CCc1nnc(CNc2ccc3c(c2)OC(F)(F)O3)o1`: the inhibition was 32.3% (inactive).

As to `CCn1cnc2cc(-c3ccc(Cl)cc3)sc2c1=O`, the inhibition is 29.3% (inactive).

`CCCCCCC(=O)NN=Cc1ccc([N+](=O)[O-])cc1`: the inhibition is 77.5% (active).

Regarding `COc1c(F)c(F)c(C(=O)C2C(=O)C=C(c3c(F)c(F)c(OC)c(F)c3F)OC2=O)c(F)c1F` (stereo not drawn), the inhibition was 36.4% (inactive).

As to `S=c1ccss1`, the inhibition was 101% (active).

On to `CN(Cc1cc(-c2ccncc2)no1)Cc1ccc(C2CCCCO2)s1` (stereo not drawn), for which the inhibition is 27.1% (inactive).

For `COc1cccc(C(=O)Nc2cc(C3CC3)nn2-c2nc(C)cc(=O)[nH]2)c1OC`, the inhibition was 99.8% (active).

Turning to `Fc1ccc(C=Cc2ccc3ccccc3n2)cc1`, the inhibition was 32.5% (inactive).

In the case of `c1cc(-c2ccc3c(c2)CCO3)ccc1CNC1CCCC1`, the inhibition was 75% (active).

`Oc1cc(CCC2CCCCN2)cc(-c2ccncc2)c1` (stereo not drawn): the inhibition was 45.4% (inactive).

As for `CCOC(=O)N1CCN(S(=O)(=O)CCCOc2ccc3c(c2)OCO3)CC1`, the inhibition was 32.5% (inactive).

As for `CCCc1cc(=O)[nH]c(-n2nc(C)cc2NC(=O)c2cccc(Br)c2)n1`, the inhibition was 101% (active).

Turning to `O=C(NC1CC1)c1c(NC(=O)C23CC4CC(CC(C4)C2)C3)sc2c1CCCC2`, the inhibition is 41.1% (inactive).

Consider `CCOC(=O)c1c(C)[nH]c(C(=O)OCC(=O)C23CC4CC(CC(C4)C2)C3)c1C`, for which the inhibition was -59.8% (inactive).

For `COc1ccc2c(c1)CCc1c(-c3ccc(C(=O)NCCCSC)cc3)n[nH]c1-2`, the inhibition is 95.5% (active).

With `Cc1ccc(C)c(C=CC(=O)c2ccc(O)cc2)c1`, the inhibition was 98.6% (active).

For `CCC(=O)OC(C#N)C1=C(Cl)C(=O)c2ccccc2C1=O` (stereo not drawn), the inhibition is 103% (active).

On to `NC(=O)C1CCN(CC(=O)Nc2oc3ccccc3c(=O)c2-c2ccccc2)CC1`, for which the inhibition is 12.8% (inactive).

For `COc1ccc(NC(=O)c2sc(=O)n(CCOc3ccc(F)cc3)c2C)cc1OC`, the inhibition was 27.4% (inactive).

As for `O=C1CCCC(=NNC(=S)NC2CCCCC2)C1`, the inhibition was 55.2% (active).

On to `COc1ccc2c(=O)c3c(=O)n(-c4ccccc4)c(C4CCCCC4)nc3oc2c1`, for which the inhibition was -17.1% (inactive).

For the compound `COc1ccc(CCCc2n[nH]c(=S)o2)cc1`, the inhibition is 99.7% (active).

`O=c1cc(CN2CCc3ccccc32)occ1OCc1ccc(Cl)cc1`: the inhibition is 1.87% (inactive).

Turning to `N#Cc1cccc(NCc2c(F)cccc2Cl)c1`, the inhibition is 30.2% (inactive).

On to `CC(C)COc1ccc(NC(=O)C2CC2c2cnn(C)c2)cc1Cl` (stereo not drawn), for which the inhibition was -6.2% (inactive).

As for `CON(C)S(=O)(=O)c1cc(C(=O)Nc2cccc(Cl)c2Cl)ccc1Cl`, the inhibition was 22.1% (inactive).

With `Cc1ccc(CCC2CCN(C(C)C(=O)Nc3ccc(S(N)(=O)=O)cc3)CC2)cc1` (stereo not drawn), the inhibition is 3.86% (inactive).

Consider `CSCCCNC(=S)Nc1ccc(N2CCOCC2)cc1`, for which the inhibition was 20.7% (inactive).

For the compound `O=C(Nc1cccc(-c2ccco2)c1)C1CCN(C(=O)Cc2ccsc2)CC1`, the inhibition is 95.1% (active).

With `N#CC1=C2Sc3ccccc3N2C(O)(C(F)(F)F)C(C(=O)C(F)(F)F)=C1` (stereo not drawn), the inhibition was 71.5% (active).

The inhibition is the relative decrease from the control value, in per cent.

(Values after PubChem BioAssay AID1259343 (VanderVen Lab, College of Veterinary Medicine, Cornell …, 2017).)
